# Measurements reported in the supplement of paper PMC7411054.
# Where a name gives a salt, the structure may show the parent alone.
# System: HepG2-CANX-COX4
# Assay: phenotypically active (imaging signature differs from DMSO and reproducible) at any of 0.3-9 uM (binary (1 = active, 0 = inactive)); higher = active
# Conditions: treatment time: 24 h
# Summary of the method: (§1)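 Cells from fifteen gene-edited reporter lines (A549, HepG2 and WPMY1) were treated for 24 h at 0.3, 1, 3 or 9 µM and imaged live, four wells per condition. Features were normalised per well to solvent control wells. A condition deviated if ≥3 of 4 wells passed the 95th percentile of control Euclidean distances and was reproducible if its median replicate Pearson correlation beat the 95th percentile of non-replicates; phenotypic activity needed both.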
row,Structure (SMILES),phenotypically active
1,CCn1cnc2c(Nc3cccc(Cl)c3)nc(N[C@H]3CCCC[C@H]3N)nc21,1 (active)
2,O=C(Nc1ccncc1)C(=O)c1cn(Cc2ccc(Cl)cc2)c2ccccc12 [Indibulin],1 (active)
3,CC[C@@H](C(=O)[C@@H](C)[C@@H](O)[C@H](C)[C@@H]1O[C@@H]([C@@H](CC)C(=O)O)CC[C@@H]1C)[C@H]1O[C@]2(C=C[C@@H](O)[C@]3(CC[C@@](C)([C@H]4CC[C@](O)(CC)[C@H](C)O4)O3)O2)[C@H](C)C[C@@H]1C [Salinomycin Sodium],1 (active)
4,CC[C@@H](CO)NC(=O)[C@@H]1C=C2c3cccc4c3c(cn4C)C[C@H]2N(C)C1 [methysergide],0 (inactive)
5,CN1C[C@H](C(=O)N[C@]2(C)O[C@@]3(O)[C@@H]4CCCN4C(=O)[C@H](Cc4ccccc4)N3C2=O)C=C2c3cccc4[nH]cc(c34)C[C@H]21 [ergotamine],1 (active)
6,C[C@H](CCC(=O)O)C[C@H](C)C[C@H](C)C(=O)/C=C(\O)[C@H](C)C[C@H](C)C/C=C/[C@@H](C)[C@@H](O)[C@@H](C)[C@@H](O)C[C@@H]1CC[C@@](C)([C@H]2CC[C@@](C)([C@@H](C)O)O2)O1 [Ionomycin free acid],1 (active)
7,N#CC(C#N)=NNc1ccc(OC(F)(F)F)cc1,1 (active)
8,COC1=CC(C)=C[C@@H](C)[C@@H](O)[C@@H](C)CC(C)=CC=C[C@H](OC)[C@@H]([C@@H](C)[C@@H](O)[C@H](C)[C@@]2(O)C[C@@H](O)[C@H](C)[C@@H](C(C)C)O2)OC1=O [Bafilomycin A1],1 (active)
9,COc1cc([C@@H]2c3cc4c(cc3[C@H](O)[C@H]3COC(=O)[C@H]23)OCO4)cc(OC)c1OC [Podophyllotoxin],1 (active)
10,CC[C@]12C=CCN3CC[C@]4(C(=C(C(=O)OC)C1)Nc1ccccc14)[C@@H]32 [Tabersonine dichlorhydrate],1 (active)

# System: HepG2-GM130-SQSTM1
# Assay: as above
# Conditions: treatment time: 24 h
# Summary of the method: as §1
row,Structure (SMILES),phenotypically active
1,CC[C@H]1CN2CC[C@H]1C[C@@H]2[C@@H](O)c1ccnc2ccc(OC)cc12 [Hydroquinidine HCl],1 (active)
2,COc1cc2c(c(OC)c1OC)-c1ccc(O)c(=O)cc1[C@@H](N)CC2 [Trimethylcolchicinic acid],0 (inactive)
3,C[C@@]1(CO)[C@H](O)CC[C@@]2(C)[C@H]1CC[C@H]1C[C@@H]3C[C@@]12CC[C@]3(O)CO [Aphidicolin],1 (active)
4,COC(=O)[C@@]1(O)C[C@H]2O[C@]1(C)n1c3ccccc3c3c4c(c5c6ccccc6n2c5c31)C(=O)NC4,1 (active)
5,COc1ccc(N(C(=O)Oc2c(C)cccc2C)c2ccnc(Nc3ccc(N4CCN(C)CC4)cc3)n2)c(OC)c1,1 (active)
6,COc1ccc2c(c[n+](C)c3c4cc5c(cc4ccc23)OCO5)c1OC [Chelerythrine chloride],0 (inactive)
7,CC[C@@H]1C=CC=CC[C@H](C)[C@@H](O)[C@](C)(O)C(=O)[C@H](C)[C@@H](O)[C@H](C)C(=O)[C@H](C)[C@@H](O)[C@H](C)C=CC(=O)O[C@H]2[C@@H](C)[C@@H](CC1)O[C@@]1(CC[C@@H](C)[C@@H](C[C@H](C)O)O1)[C@@H]2C [Oligomycin A],1 (active)
8,CC(C)[C@@]1(NC(=O)[C@@H]2C[C@@H]3c4cccc5[nH]cc(c45)C[C@H]3N(C)C2)O[C@@]2(O)[C@@H]3CCCN3C(=O)[C@H](Cc3ccccc3)N2C1=O [Dihydroergocristine mesylate],1 (active)
9,O=c1[nH]c2ccccc2n1C1CCN(CCCC(c2ccc(F)cc2)c2ccc(F)cc2)CC1 [pimozide],1 (active)
10,C[C@]12CC[C@H]3[C@@H](CC[C@]4(O)C[C@@H](O)CC[C@]34C=O)[C@@]1(O)CC[C@@H]2C1=CC(=O)OC1 [Strophanthidin],1 (active)
11,CN1CCC2=C[C@H](O)[C@H]3OC(=O)c4cc5c(cc4[C@H]3[C@@H]21)OCO5 [Hippeastrine hydrobromide],0 (inactive)
12,C=C1[C@@H](O)C2C=CC[C@H](C)C(=O)[C@](C)(O)C=C[C@@H](OC(C)=O)[C@]23C(=O)N[C@H](Cc2ccccc2)[C@@H]3[C@@H]1C (stereo partly specified) [Cytochalasin D],1 (active)
13,COc1ccc(C[C@H]2NC[C@H](O)[C@H]2OC(C)=O)cc1 [Anisomycin],1 (active)
14,C[C@@H]1CC[C@H]2[C@@H](C)C(=O)O[C@@H]3O[C@@]4(C)CC[C@@H]1[C@]32OO4 [Artemisinin],1 (active)
15,O=C1NC(=O)c2c1c1c3ccccc3n3c1c1c2c2ccccc2n1C1CCC3O1,0 (inactive)
16,Cc1sc2c(c1C)C(c1ccc(Cl)cc1)=N[C@@H](CC(=O)OC(C)(C)C)c1nnc(C)n1-2,1 (active)
17,CN1C[C@H](C(=O)N[C@]2(C)O[C@@]3(O)[C@@H]4CCCN4C(=O)[C@H](Cc4ccccc4)N3C2=O)C[C@@H]2c3cccc4[nH]cc(c34)C[C@H]21.CN1C[C@H](C(=O)N[C@]2(C)O[C@@]3(O)[C@@H]4CCCN4C(=O)[C@H](Cc4ccccc4)N3C2=O)C[C@@H]2c3cccc4[nH]cc(c34)C[C@H]21 [dihydroergotamine],1 (active)
18,C[C@@]12C(=O)OC(=O)[C@]1(C)[C@H]1CC[C@@H]2O1 [Cantharidin],1 (active)

row,Structure (SMILES),phenotypically active
1,COc1cc2c(c(OC)c1OC)-c1ccc(OC)c(=O)cc1[C@@H](NC(C)=O)CC2 [colchicine],1 (active)
2,CC(C)(O)[C@H]1O[C@H]2CC[C@@]3(C)[C@@](O)(CC[C@H]4Cc5c([nH]c6ccccc56)[C@@]43C)C2=CC1=O [paxilline],0 (inactive)
3,N#CC(C#N)=NNc1cccc(Cl)c1,1 (active)
4,Cc1c(C(=O)Nc2cccc(C(F)(F)F)c2)cc(-c2ccccc2)n1CCCN1CCOCC1,0 (inactive)
5,CCN1CCN(C(=O)Cc2ccc(Nc3ncc(F)c(Nc4ccc(C(=O)Nc5ccccc5Cl)cc4)n3)cc2)CC1,1 (active)
6,CC(C)(C)c1cc(C=C(C#N)C#N)cc(Br)c1O,0 (inactive)
7,O=C(NCCN1CCC2(CC1)C(=O)NCN2c1cccc(F)c1)c1ccc(F)c(F)c1 [ML 298 hydrochloride],1 (active)
8,CC(C)(N)Cc1ccccc1 [phentermine],0 (inactive)
9,CCn1cnc2c(Nc3cccc(Cl)c3)nc(N[C@H]3CCCC[C@H]3N)nc21,1 (active)
10,O=C(Nc1ccncc1)C(=O)c1cn(Cc2ccc(Cl)cc2)c2ccccc12 [Indibulin],1 (active)
11,CC[C@@H](C(=O)[C@@H](C)[C@@H](O)[C@H](C)[C@@H]1O[C@@H]([C@@H](CC)C(=O)O)CC[C@@H]1C)[C@H]1O[C@]2(C=C[C@@H](O)[C@]3(CC[C@@](C)([C@H]4CC[C@](O)(CC)[C@H](C)O4)O3)O2)[C@H](C)C[C@@H]1C [Salinomycin Sodium],1 (active)
12,CC[C@@H](CO)NC(=O)[C@@H]1C=C2c3cccc4c3c(cn4C)C[C@H]2N(C)C1 [methysergide],0 (inactive)
13,CN1C[C@H](C(=O)N[C@]2(C)O[C@@]3(O)[C@@H]4CCCN4C(=O)[C@H](Cc4ccccc4)N3C2=O)C=C2c3cccc4[nH]cc(c34)C[C@H]21 [ergotamine],1 (active)
14,C[C@H](CCC(=O)O)C[C@H](C)C[C@H](C)C(=O)/C=C(\O)[C@H](C)C[C@H](C)C/C=C/[C@@H](C)[C@@H](O)[C@@H](C)[C@@H](O)C[C@@H]1CC[C@@](C)([C@H]2CC[C@@](C)([C@@H](C)O)O2)O1 [Ionomycin free acid],0 (inactive)
15,N#CC(C#N)=NNc1ccc(OC(F)(F)F)cc1,1 (active)
16,COC1=CC(C)=C[C@@H](C)[C@@H](O)[C@@H](C)CC(C)=CC=C[C@H](OC)[C@@H]([C@@H](C)[C@@H](O)[C@H](C)[C@@]2(O)C[C@@H](O)[C@H](C)[C@@H](C(C)C)O2)OC1=O [Bafilomycin A1],1 (active)
17,COc1cc([C@@H]2c3cc4c(cc3[C@H](O)[C@H]3COC(=O)[C@H]23)OCO4)cc(OC)c1OC [Podophyllotoxin],1 (active)
18,CC[C@]12C=CCN3CC[C@]4(C(=C(C(=O)OC)C1)Nc1ccccc14)[C@@H]32 [Tabersonine dichlorhydrate],1 (active)
